Data reported in the supplement of paper PMC10849652.
About 8,800 targets were measured; listed, in parts, are those with a hit and a random draw of the rest. About 0.5% of all pairs of compound and target were hits.

Experiments:
Assay in all cases: log2 fold change, soluble protein after heating vs DMSO (PISA); higher = thermal stabilisation; K562 lysate, 10 uM; active = over 0.2 and 3.5 SD of the protein, either way, in both replicates (recomputed)
erlotinib = compound: C#Cc1cccc(Nc2ncnc3cc(OCCOC)c(OCCOC)cc23)c1 [erlotinib]
Procedure, shortened: (§1)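 Quantification was by TMTpro 16plex LC-MS/MS with equalised channel sums, applied to the supernatant after 21,000xg for 90 min. Samples were crude K562 extract at 1 mg/mL protein in PBS pH 7.4 with 1 mM MgCl2, treated with 10 μM compound for 30 min, heated for 3 min across 48°C-58°C, pooled and brought to 0.5% NP-40 at 4°C. Values are log-two fold changes in thermal stability relative to solvent controls, from duplicates.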

[1] = compound: C/C(=N\NC(=O)C1=CC(=CC=C1)S(=O)(=O)N2CCOCC2)/C3=C(C=CC(=C3)Cl)O
Procedure, shortened: as §1

[2] = compound: C1=CC(=CC=C1C2=NC3=C(N2)C=C(C=C3)C(=O)N)OC4=CC=C(C=C4)Cl
Procedure, shortened: as §1

[3] = compound: C1=CC2=C(C=CC(=C2)/C=C\3/C(=O)NC(=NCC4=CC=CS4)S3)N=C1
Procedure, shortened: as §1

[4] = compound: C1=CC2=NC=CN=C2C=C1/C=C/3\C(=O)NC(=O)S3
Procedure, shortened: as §1

[5] = compound: C1=CC=C(C=C1)C2=NC(=C(N2)C3=CC=NC=C3)C4=CC(=C(C=C4)Cl)O
Procedure, shortened: as §1

[6] = compound: C1=CC=C2C(=C1)C3=NNC4=CC=CC(=C43)C2=O
Procedure, shortened: as §1

[7] = compound: C1CCN(C1)C(=O)NC2=CC=CC(=C2)NC3=NC=C(C(=N3)NCCC4=CN=CN4)Br
Procedure, shortened: as §1

[8] = compound: C1CN(CCC1(CC2=CC=C(C=C2)Cl)N)C3=NC=NC4=C3C=CN4
Procedure, shortened: as §1

IRAK-1-4 Inhibitor I = compound: C1COCCN1CCN2C3=CC=CC=C3N=C2NC(=O)C4=CC(=CC=C4)[N+](=O)[O-] [IRAK-1-4 Inhibitor I]
Procedure, shortened: as §1

Measured: log2 fold change

HK1 isoform 2 (UniProt P19367)
Sequence of UniProt P19367 (P19367 whole entry, looked up): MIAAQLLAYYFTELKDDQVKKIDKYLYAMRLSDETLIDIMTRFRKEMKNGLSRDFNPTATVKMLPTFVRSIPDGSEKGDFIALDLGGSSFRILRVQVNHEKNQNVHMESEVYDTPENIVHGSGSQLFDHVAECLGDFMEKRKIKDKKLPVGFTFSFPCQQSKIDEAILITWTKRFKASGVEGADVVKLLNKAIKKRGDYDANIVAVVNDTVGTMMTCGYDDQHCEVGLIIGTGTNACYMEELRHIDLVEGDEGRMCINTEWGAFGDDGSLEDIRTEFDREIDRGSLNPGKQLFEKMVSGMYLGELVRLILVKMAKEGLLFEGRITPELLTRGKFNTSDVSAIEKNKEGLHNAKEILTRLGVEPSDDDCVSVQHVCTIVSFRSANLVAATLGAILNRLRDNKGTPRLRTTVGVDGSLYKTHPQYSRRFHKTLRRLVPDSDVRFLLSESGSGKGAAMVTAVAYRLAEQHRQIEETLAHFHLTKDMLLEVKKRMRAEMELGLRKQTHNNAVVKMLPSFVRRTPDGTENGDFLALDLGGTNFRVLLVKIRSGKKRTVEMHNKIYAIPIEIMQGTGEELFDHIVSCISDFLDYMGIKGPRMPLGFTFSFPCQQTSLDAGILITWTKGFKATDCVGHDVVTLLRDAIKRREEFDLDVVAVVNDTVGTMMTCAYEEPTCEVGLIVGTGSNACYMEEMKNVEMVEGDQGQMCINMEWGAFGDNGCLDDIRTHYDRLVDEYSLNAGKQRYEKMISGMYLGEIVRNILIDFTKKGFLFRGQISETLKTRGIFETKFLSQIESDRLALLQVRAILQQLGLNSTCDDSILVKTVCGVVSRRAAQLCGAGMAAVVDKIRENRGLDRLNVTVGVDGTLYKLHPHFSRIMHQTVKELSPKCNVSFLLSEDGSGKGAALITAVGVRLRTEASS
inactive: erlotinib -0.027 | [1] -0.006 | [2] 0.009 | [3] 0.006 | [4] 0.007 | [5] 0.007 | [6] -0.006 | [7] 0.001 | [8] 0.014 | IRAK-1-4 Inhibitor I -0.002

GYPA (UniProt P02724)
Sequence of UniProt P02724 (P02724 whole entry, looked up): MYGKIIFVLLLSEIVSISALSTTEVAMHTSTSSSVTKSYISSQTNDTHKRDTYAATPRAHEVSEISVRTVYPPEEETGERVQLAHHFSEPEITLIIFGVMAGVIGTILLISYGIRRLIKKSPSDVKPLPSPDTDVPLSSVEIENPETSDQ
inactive: erlotinib -0.109 | [1] -0.107 | [2] 0.13 | [3] 0.061 | [4] 0.059 | [5] 0.023 | [6] 0.048 | [7] -0.004 | [8] 0.043 | IRAK-1-4 Inhibitor I 0.017

IMPACT (UniProt Q9P2X3)
inactive: erlotinib -0.03 | [1] 0.13 | [2] 0.014 | [3] 0.083 | [4] 0.043 | [5] 0.056 | [6] 0.001 | [7] 0.06 | [8] -0.082 | IRAK-1-4 Inhibitor I -0.076

HDGFL2 isoform 2 (UniProt Q7Z4V5)
inactive: erlotinib -0.008 | [1] -0.028 | [2] 0.032 | [3] -0.008 | [4] -0.03 | [5] 0.027 | [6] 0.01 | [7] 0 | [8] 0.021 | IRAK-1-4 Inhibitor I 0

INTS8 (UniProt Q75QN2)
inactive: erlotinib -0.002 | [1] 0.043 | [2] -0.051 | [3] 0.02 | [4] -0.048 | [5] 0.037 | [6] -0.004 | [7] 0.066 | [8] -0.035 | IRAK-1-4 Inhibitor I 0.015

KCT2 (UniProt Q8NC54)
inactive: erlotinib -0.05 | [1] 0.098 | [2] 0.041 | [3] 0.017 | [4] 0.055 | [5] 0 | [6] -0.026 | [7] 0.021 | [8] 0.01 | IRAK-1-4 Inhibitor I 0.031

HADHA (UniProt P40939)
active: [2] 0.387
inactive: erlotinib -0.08 | [1] 0.042 | [3] 0.014 | [4] -0.087 | [5] -0.003 | [6] 0.026 | [7] -0.067 | [8] 0.04 | IRAK-1-4 Inhibitor I 0.031

GTPBP2 (UniProt Q9BX10)
Sequence of UniProt Q9BX10 (Q9BX10 whole entry, looked up): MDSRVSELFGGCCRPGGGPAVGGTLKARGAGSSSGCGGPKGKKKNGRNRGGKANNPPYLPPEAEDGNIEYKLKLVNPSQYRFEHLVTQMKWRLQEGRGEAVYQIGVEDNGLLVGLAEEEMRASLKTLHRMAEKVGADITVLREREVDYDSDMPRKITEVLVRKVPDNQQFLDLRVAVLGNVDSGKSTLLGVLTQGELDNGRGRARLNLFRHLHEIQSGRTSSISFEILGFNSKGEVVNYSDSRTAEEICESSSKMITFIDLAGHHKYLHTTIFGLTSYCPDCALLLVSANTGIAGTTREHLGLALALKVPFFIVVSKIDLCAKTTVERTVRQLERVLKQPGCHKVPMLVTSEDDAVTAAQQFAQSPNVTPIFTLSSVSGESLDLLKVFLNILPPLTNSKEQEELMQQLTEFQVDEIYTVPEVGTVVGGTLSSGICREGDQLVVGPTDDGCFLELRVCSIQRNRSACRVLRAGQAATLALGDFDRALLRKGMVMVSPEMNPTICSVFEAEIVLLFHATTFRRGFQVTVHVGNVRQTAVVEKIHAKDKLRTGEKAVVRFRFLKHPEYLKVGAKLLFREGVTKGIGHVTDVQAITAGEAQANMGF
inactive: erlotinib -0.008 | [1] -0.051 | [2] -0.05 | [3] -0.002 | [4] -0.011 | [5] 0.02 | [6] -0.032 | [7] -0.058 | [8] -0.017 | IRAK-1-4 Inhibitor I 0.023

GUSB (UniProt P08236)
Sequence of UniProt P08236 (P08236 whole entry, looked up): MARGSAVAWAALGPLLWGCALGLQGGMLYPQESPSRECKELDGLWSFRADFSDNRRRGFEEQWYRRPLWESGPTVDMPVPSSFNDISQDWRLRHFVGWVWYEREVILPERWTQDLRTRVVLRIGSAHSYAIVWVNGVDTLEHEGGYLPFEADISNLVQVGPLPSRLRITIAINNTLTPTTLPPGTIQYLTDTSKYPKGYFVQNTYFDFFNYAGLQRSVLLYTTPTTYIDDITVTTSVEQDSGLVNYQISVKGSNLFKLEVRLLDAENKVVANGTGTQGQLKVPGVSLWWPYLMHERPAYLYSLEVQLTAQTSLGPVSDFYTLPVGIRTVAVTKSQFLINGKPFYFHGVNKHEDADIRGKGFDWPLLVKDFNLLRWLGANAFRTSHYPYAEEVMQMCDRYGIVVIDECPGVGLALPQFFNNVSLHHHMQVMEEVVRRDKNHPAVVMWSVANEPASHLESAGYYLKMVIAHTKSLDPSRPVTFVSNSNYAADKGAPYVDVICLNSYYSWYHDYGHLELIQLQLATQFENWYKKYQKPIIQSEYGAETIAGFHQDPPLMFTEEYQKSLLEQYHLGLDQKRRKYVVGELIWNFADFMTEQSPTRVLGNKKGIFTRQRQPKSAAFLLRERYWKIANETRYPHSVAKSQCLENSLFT
inactive: erlotinib -0.053 | [1] -0.043 | [2] 0.135 | [3] -0.072 | [4] -0.041 | [5] -0.058 | [6] -0.072 | [7] -0.003 | [8] 0.055 | IRAK-1-4 Inhibitor I 0.066

GTF2H4 (UniProt Q92759)
inactive: erlotinib -0.013 | [1] -0.049 | [2] -0.013 | [3] 0.037 | [4] -0.059 | [5] -0.001 | [6] 0.141 | [7] 0.056 | [8] -0.004 | IRAK-1-4 Inhibitor I -0.044

HDHD5 (UniProt Q9BXW7)
inactive: erlotinib -0.015 | [1] -0.038 | [2] 0.012 | [3] 0.07 | [4] 0.022 | [5] -0.006 | [6] -0.027 | [7] -0.023 | [8] -0.05 | IRAK-1-4 Inhibitor I 0.051

HNRNPUL1 (UniProt Q9BUJ2)
inactive: erlotinib -0.039 | [1] 0.011 | [2] 0.002 | [3] -0.016 | [4] -0.023 | [5] -0.045 | [6] 0.03 | [7] 0.01 | [8] -0.02 | IRAK-1-4 Inhibitor I -0.032

GTF2A1 (UniProt P52655)
inactive: erlotinib 0.031 | [1] -0.008 | [2] 0.015 | [3] 0.026 | [4] -0.01 | [5] -0.038 | [6] -0.061 | [7] -0.04 | [8] -0.01 | IRAK-1-4 Inhibitor I 0.033

GMIP (UniProt Q9P107)
inactive: erlotinib 0.014 | [1] 0.019 | [2] -0.02 | [3] -0.029 | [4] 0.009 | [5] 0.068 | [6] 0.03 | [7] -0.063 | [8] 0.019 | IRAK-1-4 Inhibitor I 0.025

GNE isoform 2 (UniProt Q9Y223)
inactive: erlotinib 0.035 | [1] -0.067 | [2] -0.042 | [3] -0.032 | [4] 0.011 | [5] 0.064 | [6] -0.031 | [7] -0.024 | [8] 0.023 | IRAK-1-4 Inhibitor I -0.042

GON4L (UniProt Q3T8J9)
inactive: erlotinib -0.003 | [1] 0.016 | [2] 0.061 | [3] -0.038 | [4] -0.074 | [5] 0.053 | [6] 0.057 | [7] 0.026 | [8] -0.052 | IRAK-1-4 Inhibitor I -0.039

GLUD2 (UniProt P49448)
inactive: erlotinib -0.017 | [1] -0.016 | [2] -0.053 | [3] 0.028 | [4] -0.057 | [5] -0.014 | [6] -0.09 | [7] -0.119 | [8] 0.029 | IRAK-1-4 Inhibitor I 0.113

HDAC1 (UniProt Q13547)
inactive: erlotinib 0 | [1] -0.046 | [2] -0.012 | [3] 0.015 | [4] 0.003 | [5] -0.013 | [6] -0.024 | [7] -0.014 | [8] -0.036 | IRAK-1-4 Inhibitor I -0.043

INTS10 (UniProt Q9NVR2)
Sequence of UniProt Q9NVR2 (Q9NVR2 whole entry, looked up): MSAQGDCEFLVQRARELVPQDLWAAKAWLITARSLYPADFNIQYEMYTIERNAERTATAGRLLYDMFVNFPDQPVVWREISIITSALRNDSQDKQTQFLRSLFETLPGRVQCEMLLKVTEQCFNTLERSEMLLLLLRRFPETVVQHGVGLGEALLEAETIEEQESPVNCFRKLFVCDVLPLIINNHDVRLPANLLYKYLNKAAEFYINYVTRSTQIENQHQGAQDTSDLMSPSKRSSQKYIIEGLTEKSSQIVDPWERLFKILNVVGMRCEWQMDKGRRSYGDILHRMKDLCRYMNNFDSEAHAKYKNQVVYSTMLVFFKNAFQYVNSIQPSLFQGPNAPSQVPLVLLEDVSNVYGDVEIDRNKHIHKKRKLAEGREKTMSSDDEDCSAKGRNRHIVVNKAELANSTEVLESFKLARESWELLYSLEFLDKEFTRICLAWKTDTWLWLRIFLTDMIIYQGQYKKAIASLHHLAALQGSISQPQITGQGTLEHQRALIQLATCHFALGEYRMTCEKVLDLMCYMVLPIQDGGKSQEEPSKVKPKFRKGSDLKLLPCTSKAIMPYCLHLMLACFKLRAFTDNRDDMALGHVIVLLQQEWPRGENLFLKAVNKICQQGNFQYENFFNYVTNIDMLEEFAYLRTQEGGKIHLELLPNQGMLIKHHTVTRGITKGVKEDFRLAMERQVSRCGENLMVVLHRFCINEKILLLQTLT
inactive: erlotinib 0.008 | [1] 0.056 | [2] -0.001 | [3] 0.061 | [4] -0.044 | [5] 0.026 | [6] -0.061 | [7] -0.006 | [8] 0.044 | IRAK-1-4 Inhibitor I -0.004

IRAK1 (UniProt P51617)
Sequence of UniProt P51617 (P51617 whole entry, looked up): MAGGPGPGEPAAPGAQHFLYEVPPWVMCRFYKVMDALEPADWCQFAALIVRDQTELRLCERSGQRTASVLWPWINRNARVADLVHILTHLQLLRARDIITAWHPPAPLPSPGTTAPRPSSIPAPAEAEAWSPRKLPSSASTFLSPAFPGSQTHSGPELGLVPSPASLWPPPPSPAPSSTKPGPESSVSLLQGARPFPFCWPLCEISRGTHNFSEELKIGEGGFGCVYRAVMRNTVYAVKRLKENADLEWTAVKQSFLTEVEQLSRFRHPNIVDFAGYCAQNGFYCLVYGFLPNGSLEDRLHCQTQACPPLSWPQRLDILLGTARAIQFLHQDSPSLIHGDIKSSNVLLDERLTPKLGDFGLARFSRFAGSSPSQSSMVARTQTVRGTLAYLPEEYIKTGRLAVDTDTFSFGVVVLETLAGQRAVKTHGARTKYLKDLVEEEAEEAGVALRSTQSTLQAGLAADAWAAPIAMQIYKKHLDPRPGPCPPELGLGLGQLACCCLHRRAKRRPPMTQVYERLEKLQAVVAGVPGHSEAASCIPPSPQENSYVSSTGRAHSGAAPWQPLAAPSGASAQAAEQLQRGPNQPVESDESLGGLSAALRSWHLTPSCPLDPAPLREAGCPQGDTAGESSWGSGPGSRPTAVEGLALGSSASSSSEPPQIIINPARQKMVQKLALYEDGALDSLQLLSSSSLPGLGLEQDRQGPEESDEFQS
inactive: erlotinib 0.038 | [1] -0.054 | [2] -0.108 | [3] -0.015 | [4] 0.028 | [5] 0.039 | [6] 0.117 | [7] 0.023 | [8] -0.096 | IRAK-1-4 Inhibitor I 0.023

GSK3B isoform 2 (UniProt P49841)
inactive: erlotinib 0.043 | [1] -0.323 | [2] 0.036 | [3] 0.145 | [4] 0.085 | [5] 0.459 | [6] 0.132 | [7] 0.202 | [8] -0.011 | IRAK-1-4 Inhibitor I -0.002

ILKAP (UniProt Q9H0C8)
inactive: erlotinib -0.042 | [1] -0.01 | [2] -0.007 | [3] 0.027 | [4] -0.021 | [5] -0.005 | [6] 0.015 | [7] -0.022 | [8] -0.043 | IRAK-1-4 Inhibitor I 0.004

HSPA8 (UniProt P11142)
inactive: erlotinib -0.022 | [1] 0.003 | [2] 0.008 | [3] 0.002 | [4] -0.028 | [5] -0.004 | [6] 0.038 | [7] 0.016 | [8] -0.009 | IRAK-1-4 Inhibitor I -0.008

INPPL1 (UniProt O15357)
Sequence of UniProt O15357 (O15357 whole entry, looked up): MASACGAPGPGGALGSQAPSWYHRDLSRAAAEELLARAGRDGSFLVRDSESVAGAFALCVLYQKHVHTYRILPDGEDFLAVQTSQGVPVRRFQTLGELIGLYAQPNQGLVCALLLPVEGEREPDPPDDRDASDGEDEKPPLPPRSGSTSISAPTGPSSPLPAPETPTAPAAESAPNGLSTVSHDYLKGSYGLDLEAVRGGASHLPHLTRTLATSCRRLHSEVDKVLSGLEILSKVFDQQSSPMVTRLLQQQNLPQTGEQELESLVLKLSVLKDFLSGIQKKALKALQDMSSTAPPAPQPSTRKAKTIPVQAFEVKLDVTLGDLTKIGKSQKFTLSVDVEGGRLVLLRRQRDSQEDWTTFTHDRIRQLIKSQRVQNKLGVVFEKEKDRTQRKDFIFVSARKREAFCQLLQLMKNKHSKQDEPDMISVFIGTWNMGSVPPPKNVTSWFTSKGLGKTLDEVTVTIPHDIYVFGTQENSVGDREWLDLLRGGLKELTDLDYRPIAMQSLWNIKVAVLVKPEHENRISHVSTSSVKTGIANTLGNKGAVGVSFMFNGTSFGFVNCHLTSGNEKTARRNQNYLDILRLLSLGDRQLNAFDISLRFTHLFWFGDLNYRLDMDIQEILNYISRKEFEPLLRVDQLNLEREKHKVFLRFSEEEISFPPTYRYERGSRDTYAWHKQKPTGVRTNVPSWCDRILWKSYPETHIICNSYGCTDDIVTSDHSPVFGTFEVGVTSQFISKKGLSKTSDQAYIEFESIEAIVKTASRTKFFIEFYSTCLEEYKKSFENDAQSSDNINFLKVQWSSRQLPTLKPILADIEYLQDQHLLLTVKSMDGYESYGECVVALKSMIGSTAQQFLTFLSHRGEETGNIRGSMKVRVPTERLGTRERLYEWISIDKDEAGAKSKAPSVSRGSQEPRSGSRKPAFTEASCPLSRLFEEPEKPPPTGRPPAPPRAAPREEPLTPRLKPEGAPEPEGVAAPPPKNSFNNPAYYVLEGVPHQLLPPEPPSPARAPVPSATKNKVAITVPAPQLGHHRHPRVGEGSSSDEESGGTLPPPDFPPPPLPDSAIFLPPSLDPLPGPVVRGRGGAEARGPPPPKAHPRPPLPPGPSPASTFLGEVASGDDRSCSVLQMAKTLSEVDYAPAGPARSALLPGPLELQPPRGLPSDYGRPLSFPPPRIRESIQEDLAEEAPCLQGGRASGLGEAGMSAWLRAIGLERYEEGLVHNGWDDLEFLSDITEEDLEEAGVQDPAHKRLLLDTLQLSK
inactive: erlotinib -0.01 | [1] -0.034 | [2] -0.018 | [3] -0.052 | [4] -0.006 | [5] -0.02 | [6] -0.051 | [7] -0.021 | [8] 0.003 | IRAK-1-4 Inhibitor I -0.034

IFNGR1 (UniProt P15260)
inactive: erlotinib 0.06 | [1] -0.064 | [2] 0.07 | [3] -0.134 | [4] -0.127 | [5] -0.021 | [6] -0.264 | [7] -0.075 | [8] 0.073 | IRAK-1-4 Inhibitor I 0.107

GNB1 (UniProt P62873)
inactive: erlotinib 0.053 | [1] 0.018 | [2] 0.082 | [3] -0.019 | [4] -0.015 | [5] -0.022 | [6] 0.023 | [7] -0.017 | [8] -0.031 | IRAK-1-4 Inhibitor I 0.012

HLTF (UniProt Q14527)
inactive: erlotinib 0.052 | [1] -0.019 | [2] 0.081 | [3] -0.003 | [4] -0.032 | [5] -0.028 | [6] 0.008 | [7] -0.053 | [8] 0.015 | IRAK-1-4 Inhibitor I -0.019

INTS7 (UniProt Q9NVH2)
active: [4] 0.441
inactive: erlotinib 0.076 | [1] -0.183 | [2] -0.01 | [3] 0.041 | [5] -0.044 | [6] 0.026 | [7] -0.019 | [8] 0.035 | IRAK-1-4 Inhibitor I 0

HDAC10 (UniProt Q969S8)
inactive: erlotinib 0.064 | [1] 0.126 | [2] 0.035 | [3] -0.155 | [4] -0.201 | [5] -0.111 | [6] -0.043 | [7] -0.204 | [8] 0.053 | IRAK-1-4 Inhibitor I 0.016
